Source: PubChem (NMMLSC)
In the library only some 1.2% were active in any assay of this set; here they are far more common.
Avidin fluor: compound fluoresces at 488/530 nm on avidin beads. AID 1775. compound fluorescence 488/530 nm, flow cytometry; active compounds read high. 220,000 tested, 0.38% active. fluorescence (KMESF) at 10 µM; in the data active means fluorescence above about 47
RGS8-Gao: human RGS8-Galphao interaction regulation; response (percent of control binding), % at 10 µM; 220,000 tested, 0.34% active; AID 1423; multiplexed bead flow cytometry, RGS8-Galphao binding; actives lie on both sides; P09471; in the data active means response below about 60% or above about 140%; inactive means in between;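 further: Galphao activated as the GDP aluminium fluoride complex binding bead-coupled RGS8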
Target sequence (P09471 whole entry, looked up): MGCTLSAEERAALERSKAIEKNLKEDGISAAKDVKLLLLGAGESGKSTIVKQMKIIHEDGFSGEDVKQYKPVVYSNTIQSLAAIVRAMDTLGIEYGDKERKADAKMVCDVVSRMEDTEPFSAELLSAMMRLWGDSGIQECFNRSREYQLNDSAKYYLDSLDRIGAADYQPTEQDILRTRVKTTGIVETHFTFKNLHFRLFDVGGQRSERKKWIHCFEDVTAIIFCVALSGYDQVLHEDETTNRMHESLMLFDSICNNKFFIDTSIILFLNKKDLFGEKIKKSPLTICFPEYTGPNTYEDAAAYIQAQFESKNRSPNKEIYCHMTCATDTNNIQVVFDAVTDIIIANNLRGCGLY
RGS16-Gao: modulates binding between human RGS16 and Galphao; O15492+P09471; binding response (% of control), % at 10 µM; 220,000 tested, 0.38% active; bead-based flow cytometry RGS16-Galphao binding, fluorescence; actives lie on both sides;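 further: Galphao activated by GDP with aluminum fluoride before binding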
Target sequence (O15492 whole entry, looked up): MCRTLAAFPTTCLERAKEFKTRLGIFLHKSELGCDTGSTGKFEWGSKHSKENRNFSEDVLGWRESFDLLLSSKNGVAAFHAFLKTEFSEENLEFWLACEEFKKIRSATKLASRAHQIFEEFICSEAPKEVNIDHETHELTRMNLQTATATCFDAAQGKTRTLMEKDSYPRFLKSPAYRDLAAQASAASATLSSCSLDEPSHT
Target sequence (P09471 whole entry, looked up): as the sequence (P09471 whole entry, looked up) above
GSH bead fluor: compound fluoresces at 488/530 nm on GSH beads | GSH beads flow cytometry, compound fluorescence 488/530 nm; active compounds read high | fluorescence (KMESF) at 10 µM | 190,000 tested, 0.25% active; in the data active means fluorescence above about 89;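 further: glutathione beads carrying GST-tagged Bcl family fusion proteins plus one bare bead set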
RGS7-Gao: modulates binding of RGS7 to human Galphao | Multiplexed bead flow cytometry; actives lie on both sides | P09471 | 220,000 tested, 0.35% active | binding response (% of control), % at 10 µM; in the data active means binding response below about 49% or above about 150%; inconclusive means no clear call, values can overlap the other calls; inactive means in between;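 further: fluorescent Galphao held in activated GDP-AlF4 state binding bead-coupled RGS7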
RGS4-Gao reg: modulates binding of RGS4 to human Galphao; P09471; Multiplexed bead flow cytometry; actives lie on both sides; binding response (% of control), % at 10 µM; 220,000 tested, 0.33% active; AID 1415; in the data active means binding response below about 49% or above about 150%; inactive means in between;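 further: fluorescent Galphao activated with aluminum fluoride binding bead-coupled RGS4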
RGS-Gao: modulates binding between human RGS4 and Galphao. shares compounds with RGS16-Gao. multiplexed bead flow cytometry, RGS–Galpha-o binding. RGS4–Galpha-o binding response, % at 10 µM. 1,600 tested, 99% active. AID 1504;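 further: fluorescently labeled Galpha-o bound to GDP with aluminium fluoride binding biotinylated RGS beads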
Avidin counter: biotin-avidin bead binding disruption counter-screen. streptavidin beads, fluorescein-biotin binding, flow cytometry. shares compounds with RGS16-Gao. inhibition, % at 10 µM. 1,700 tested, under 10 active;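 active means inhibition above 50%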;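 further: median green fluorescence of gated singlet beads compared with DMSO control wells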
RGS8-Gao single: confirmation of regulators of human RGS8-Galphao interaction; shares compounds with RGS16-Gao; bead-based flow cytometry RGS8-Galphao binding, fluorescence; actives lie on both sides; binding response (% of control), % at 10 µM; 1,700 tested, 3% active; AID 1836; in the data active means binding response below about 72% or above about 130%; inactive means in between;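 further: Galphao activated as GDP AlF4 complex before binding bead RGS8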
RGS7-Gao single: confirmation of regulators of human RGS7-Galphao interaction | shares compounds with RGS16-Gao | bead-based flow cytometry RGS7-Galphao binding; actives lie on both sides | response (percent of control binding), % at 10 µM | 1,700 tested, 7.8% active; in the data active means response below about 75% or above about 130%; inactive means in between;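 further: fluorescent Galphao activated with GDP and aluminum fluoride binding bead-coupled RGS7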
RGS16-Gao single: confirmation of regulators of human RGS16-Galphao interaction. shares compounds with RGS16-Gao. bead-based flow cytometry, RGS16-Galphao binding; actives lie on both sides. response (% of control binding), % at 10 µM. 1,700 tested, 4% active; in the data active means response below about 74% or above about 130%; inactive means in between;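 further: Galphao activated as the GDP aluminium fluoride complex binding bead-coupled RGS16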
RGS4-Gao confirm: confirmation of regulators of human RGS4-Galphao interaction; shares compounds with RGS16-Gao; RGS4-Galphao binding, multiplexed bead flow cytometry; actives lie on both sides; binding response (% of control), % at 10 µM; 1,700 tested, 4% active; in the data active means binding response below about 74% or above about 130%; inactive means in between
RGS19-Gao conf: confirmation of regulators of human RGS19-Galphao interaction | AID 1841 | response (percent of control binding), % at 10 µM | 1,700 tested, 5% active | shares compounds with RGS16-Gao | bead-based flow cytometry RGS19-Galphao binding; actives lie on both sides; in the data active means response below about 50% or above about 160%; inactive means in between
Each line names hits and unclear results; the compound was inactive in the other large screens (follow-up assays come after a bar, where shown); [ ] = remark or other dose. Unless noted, how the calls were made is not given here.

CCOC(=O)/C(C#N)=C/Nc1cc(OC)ccc1OC	none
Nc1ccc2oc(-c3ccccc3Cl)nc2c1	none
CC(C)OCCCNC(=O)C1CCC(CNS(=O)(=O)c2ccc(Cl)cc2)CC1 (stereo not drawn)	none
O=C(c1ccncc1)N1N=C(C2CCCCC2)CC1(O)C(F)(F)F (stereo not drawn)	RGS4-Gao reg 47.3 | Avidin counter inactive | RGS8-Gao single inactive | RGS7-Gao single 71.8 | RGS16-Gao single inactive | RGS4-Gao confirm inactive | RGS19-Gao conf inactive
CCCCn1c(/N=C/c2ccc3c(c2)OCO3)nc2ccccc21	none (no result: Avidin fluor, RGS8-Gao, RGS16-Gao, RGS7-Gao, RGS4-Gao reg) | Avidin counter inactive | RGS8-Gao single inactive | RGS7-Gao single inactive | RGS16-Gao single inactive | RGS4-Gao confirm inactive | RGS19-Gao conf inactive
Cc1cccc(Nc2nc(-c3c(C)nc4ccccn34)cs2)c1	none
CC(=O)O/N=C1\C(=O)N(Cc2ccc(C)cc2)c2ccccc21	RGS8-Gao 58 | RGS-Gao 76
Cc1cc(C)c(S(=O)(=O)/N=C2/C=C(Sc3ncn[nH]3)C(=O)c3ccccc32)cc1C	RGS16-Gao -0.4 | RGS-Gao 90
COc1cccc(C2c3c(oc4cc(C)c(C)cc4c3=O)C(=O)N2CCCN(C)C)c1 (stereo not drawn)	Avidin fluor 117, RGS7-Gao 263.2[activator] | RGS-Gao 122.2
CC1(C)CC(OC(=O)c2ccccc2)CC(C)(C)N1	none
Cc1ccc(CN2CCN(C(=O)C3CCCO3)CC2)cc1 (stereo not drawn)	none
COC(=O)c1ccccc1NC(=O)CN1C(=O)CSC1=O	none (no result: Avidin fluor, RGS8-Gao, RGS16-Gao, RGS7-Gao, RGS4-Gao reg) | Avidin counter inactive | RGS8-Gao single inactive | RGS7-Gao single inactive | RGS16-Gao single inactive | RGS4-Gao confirm inactive | RGS19-Gao conf inactive
CCCOC(=S)NC(=O)c1sc2ccccc2c1Cl	none (no result: Avidin fluor, RGS8-Gao, RGS16-Gao, RGS7-Gao, RGS4-Gao reg) | Avidin counter inactive | RGS8-Gao single inactive | RGS7-Gao single inactive | RGS16-Gao single inactive | RGS4-Gao confirm inactive | RGS19-Gao conf inactive
Cc1ccc(N=Cc2nc(-c3ccc(C)cc3)oc2O)cc1	none
CCOC(=O)C(NC(=O)c1ccccc1)=C(C)C	none
CN1C(=O)N(CN2CCCCC2)C2C1N(C)C(=O)N2CN1CCCCC1 (stereo not drawn)	RGS8-Gao 154[activator] | RGS-Gao 127
COc1ccc(C)c2sc(NC(=O)C3=COCCO3)nc12	Avidin fluor 175, RGS7-Gao 313[activator] | RGS-Gao 132
Cc1cc(NS(=O)(=O)c2ccc(NC(NC(=O)C(C(F)(F)F)C(F)(F)F)(C(F)(F)F)C(F)(F)F)cc2)no1	RGS7-Gao 155.4[activator] | RGS-Gao 101.2 | Avidin counter inactive | RGS8-Gao single inactive | RGS7-Gao single inactive | RGS16-Gao single inactive | RGS4-Gao confirm inactive | RGS19-Gao conf inactive
Cc1ccc(Cn2ccnc2C(=O)Nc2ccccc2)cc1	RGS7-Gao inconclusive
CN1CCN(C(=O)c2cn(-c3ccccc3)nc2-c2cccnc2)CC1	RGS4-Gao reg 151.6[activator] (no result: Avidin fluor, RGS8-Gao) | Avidin counter inactive | RGS8-Gao single inactive | RGS7-Gao single inactive | RGS16-Gao single inactive | RGS4-Gao confirm inactive | RGS19-Gao conf inactive
CSC1=NSC2=NC(=O)/C(=C/c3coc4ccccc4c3=O)C(=N)N12	Avidin fluor 94, RGS7-Gao 174[activator] | RGS-Gao 150
COc1ccccc1-n1cnnc1SCC(=O)c1ccc[nH]1	RGS8-Gao 10.0, RGS16-Gao -34, RGS7-Gao -11, RGS4-Gao reg -30 | Avidin counter inactive | RGS8-Gao single inactive | RGS7-Gao single inactive | RGS16-Gao single inactive | RGS4-Gao confirm inactive | RGS19-Gao conf inactive
CCOC(=O)N1CCN(C(=O)CN(Cc2ccc(Cl)cc2)S(=O)(=O)c2ccc(C)cc2)CC1	none (no result: Avidin fluor, RGS16-Gao) | Avidin counter inactive | RGS8-Gao single inactive | RGS7-Gao single inactive | RGS16-Gao single inactive | RGS4-Gao confirm inactive | RGS19-Gao conf inactive
Cc1c(NC(=S)NC(=O)C2CCCCC2)c(=O)n(-c2ccccc2)n1C	RGS8-Gao 17, RGS16-Gao 13, RGS7-Gao 15, RGS4-Gao reg 7.8 | Avidin counter inactive | RGS8-Gao single inactive | RGS7-Gao single 67 | RGS16-Gao single inactive | RGS4-Gao confirm inactive | RGS19-Gao conf inactive
COc1ccc(C(=O)c2c[nH]c(C(=O)NCc3ccco3)c2)cc1	RGS8-Gao 18, RGS16-Gao 1.2, RGS7-Gao 20, RGS4-Gao reg 29 | Avidin counter inactive | RGS8-Gao single inactive | RGS7-Gao single inactive | RGS16-Gao single inactive | RGS4-Gao confirm inactive | RGS19-Gao conf inactive
Cc1cccc(OCC(=O)N2CCCc3ccccc32)c1	none
Cc1ccc(NCc2n[nH]c(=S)n2Cc2ccccc2)cc1Cl	Avidin fluor 65, RGS7-Gao 167[activator] | RGS-Gao 111 | Avidin counter inactive | RGS8-Gao single inactive | RGS7-Gao single inactive | RGS16-Gao single inactive | RGS4-Gao confirm inactive | RGS19-Gao conf inactive
Cc1c(C(=O)NC(C)CCc2ccccc2)cccc1[N+](=O)[O-] (stereo not drawn)	none
Cc1cc(=O)[nH]c2c1c(-c1ccccc1)nn2C	RGS7-Gao inconclusive (no result: GSH bead fluor)
O=C1CCCC2=C1C(c1cccs1)n1ncnc1N2 (stereo not drawn)	Avidin fluor 80, RGS7-Gao 163[activator], RGS4-Gao reg 202[activator] | Avidin counter inactive | RGS8-Gao single inactive | RGS7-Gao single 61 | RGS16-Gao single 72 | RGS4-Gao confirm 74 | RGS19-Gao conf 40
